# Pf Dd2 inh: qHTS Primary assay for Inhibitors of Plasmodium falciparum Dd2 growth in vitro. P. falciparum Dd2 growth, SYBR Green, 72 h. hit rate 4.3% among 120,000. AID 1347417, 2020. Potency, µM (top dose mostly 28.9 µM), usual class: inhibitors; active means well fitted inhibition curve with a large enough effect; further: nearly all actives have a fitted effect of over 65% in size
#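 Infected erythrocytes (Dd2, 0.3% parasitemia, 2.5% hematocrit final) are added to compound in RPMI-1640/Albumax II medium, grown 72 h at 37C in low oxygen, then lysed with saponin/Triton-X containing SYBR Green and read by fluorescence.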
# A number is an active result; - = inactive; [ ] = another dose, or the depositor's remark. The sample as a whole holds a higher share of hits than the screen did.
SMILES,Pf Dd2 inh
COc1ccc(N2CCN(CCCNC(=O)c3cc(Nc4ccc(OC)cc4OC)nc4ccccc34)CC2)cc1,-
CCN(CC)Cc1cnc2c(C(=O)N(C)C3Cc4ccccc4C3)cnn2c1,-
COC(=O)c1c(NC(=O)c2ccc(S(=O)(=O)N3CCCCC3)cc2)sc2c1CCN(C)C2,10µM
O=C(Nc1c(C(=O)N2CCN(c3ccccc3)CC2)oc2ccccc12)c1ccc(Br)o1,10µM
COc1cccc(CSc2nc3n(n2)C(c2cccnc2)C(C(=O)Nc2ccccc2C)=C(C)N3)c1 (configuration not stated),-
Cn1cc(C(=O)N2CCCN(S(=O)(=O)c3ccccc3)CCC(=O)NCC2)cn1,-
O=C(NCc1ccc2c(c1)OCO2)C1Cn2cccc2C(=O)N1Cc1ccccc1 (configuration not stated),-
CC(NC(=O)c1ccc(F)cc1)c1nc2ccccc2[nH]1 (configuration not stated),-
Cn1ccnc1CN1C(=O)NC2(CCNCC2)C1=O,-
CN(C)c1ccc(NC(=O)CSc2nc3ccsc3c(=O)n2CCCCCC(=O)O)cc1,-
CCOc1ccc(C(=O)c2cn(CC(=O)Nc3ccc(Cl)cc3)c3cc4c(cc3c2=O)OCO4)cc1,-
COc1ccc(S(=O)(=O)N(CC(=O)NCc2ccccc2)c2ccc(C)cc2)cc1OC,-
COC(=O)N1CCn2c(nn(-c3ccncc3)c2=O)C1,-
O=C(Cn1cnc2c(nc3n2CCCCC3)c1=O)Nc1ccc(F)c(Cl)c1,-
c1ccc(-c2nc(-c3cnccn3)no2)c(OC2CNC2)c1,-
Cc1ccc2c(c1)N(C(=O)Nc1cccc3c1CCCC3)CCO2,-
COCCOc1ccc2c(n1)CCN(C(=O)c1ccccc1OC)C2,-
CN1C(=O)c2ccccc2Sc2ccc(NC(=O)N3CCN(c4ccc(F)cc4)CC3)cc21,7.94µM
COc1ccc(-c2c(C)c3ccc(O)c(CN4CCC(C)CC4)c3oc2=O)cc1OC,10µM
Cc1ccc(CNS(=O)(=O)c2cc(Br)cc3c2N(C(=O)C2CC2)CC3)cc1,-
COc1ccc(NC(C)=O)cc1NC(=O)C[C@H]1NC(=O)c2ccccc2NC1=O,-
CN1Cc2ccccc2-n2ccnc2C12CCN(C(=O)c1cc(F)cc(F)c1)CC2,-[5.79 µM]
Cc1cccc(NC(=O)CSc2nnc(NC(=O)Nc3ccccc3)s2)c1C,-
COc1ccc(-c2nc3scc(CCNS(=O)(=O)c4ccc(Oc5ccccc5)cc4)n3n2)cc1,-
Cc1cnc(C(=O)N2CCCCCNC(=O)[C@@H]3CCC[C@@H]32)cn1,-
SMILES,Pf Dd2 inh
COCC(=O)NC1(Cc2cc(-c3ccc(OC)cc3)on2)COC1,-
COc1ccc(N2CCN(C(=O)CC3CCCCN(C)C3=O)CC2)cc1 (configuration not stated),-
CCCn1cc(S(=O)(=O)c2ccc(OCC)cc2)c(=O)c2cc(C)ccc21,-
O=C(Nc1ccc([C@@H](O)[C@H]2COCC(=O)N2Cc2ccccc2)cc1)C1CCCC1,-
COCc1noc([C@@H]2CC(F)(F)CN2C(=O)CN2CCCCCC2)n1,-
CCc1nn(CC(=O)NCc2ccccc2Cl)c(=O)c2cccn12,-
COc1ccc(CCc2nc3nccc(-c4ccc(F)cc4)n3n2)cc1OC,-
O=C(c1ccccc1)n1nc(-c2ccccc2)nc1NCc1ccc(F)cc1,-
COCCNC(=O)[C@H]1C[C@H](Oc2cccnc2)CN1C(=O)c1ccc(F)cc1,-
Cn1c(CNC(=O)C2CCCN(Cc3ccncc3)CCC(=O)NCC2)nc2ccccc21 (configuration not stated),-
Cc1cccc(OCC(=O)Nc2c(C(=O)Nc3ccc(F)cc3)oc3ccccc23)c1,-
CCOc1ccccc1NC(=O)CN(CCc1ccccc1)S(=O)(=O)c1ccc(C)cc1,11.2µM
COc1ccccc1C1C=C(c2ccc(Cl)cc2)Nc2nc(-c3ccc(Cl)cc3)nn21 (configuration not stated),2.8µM
O=c1[nH]c(C2CCCN(S(=O)(=O)c3ccccc3Cl)C2)nc2c1nnn2Cc1ccc(OC(F)(F)F)cc1 (configuration not stated),-
CC1(C)[C@H](Cc2cc(COc3ccccc3)on2)C[C@@H]1NC(=O)COc1ccccc1,8.9µM
COc1ccc(C(=O)N[C@@H]2CCC[C@@H]2C(=O)NCCN2CCCCC2)cn1,-
COCc1nc(-c2ccc(OC3CN(C(=O)c4cc(C)n(C)n4)C3)cc2)no1,7.9µM
COc1ccc(CN2CC[C@H]3COC(=O)N3c3cc(C)ccc3C2)cc1,-
S=C(NC1CCCCC1)N[C@H]1CO[C@H]2[C@@H]1OC[C@@H]2n1nnnc1Oc1ccc2c(c1)OCO2,-
CN1CC(=O)N(c2ccc(Cl)cc2)Cc2c(NCC3CC3)ncnc21,-
CCc1ccc(C2CC(C(=O)NCc3ccco3)CN(C(C)=O)C2)cc1 (configuration not stated),-
COC(=O)c1cc(Nc2nc3ccccc3nc2NS(=O)(=O)c2ccc(C)cc2)ccc1Cl,-
COc1ccc(-n2nc(C(=O)NCc3ccc(F)cc3)c3c4ccccc4n(C)c3c2=O)cc1,-
Cc1oc2ccn(Cc3cccc(F)c3)c(=O)c2c1C(=O)NCc1ccccc1,-
O=C1C(N2CCN(S(=O)(=O)Cc3ccccc3F)CC2)CCN1CCc1ccccc1 (configuration not stated),-
SMILES,Pf Dd2 inh
Cc1cc(=O)oc2c3c(ccc12)OCN(Cc1ccc(Cl)cc1)C3,5.6µM
O=S(=O)(c1ccc(-c2csc(=Nc3ccc(OC(F)(F)Cl)cc3)n2CCCO)cc1)N1CCCC1,11µM
COCc1nc2nc(-c3ccccc3)c(-c3ccc(O)c(F)c3)cc2n1C,-
Cc1noc(-c2ccc(OC3CN(C(=O)NCc4ccc(F)cc4)C3)cc2)n1,-[5.79 µM]
CC1CCN(c2ccc(NC(=O)c3cccc(Cl)c3)cc2C(=O)O)CC1,-
Cc1ccc(-c2nnc(C3CN(C(=O)Cc4cccc(F)c4)CC34CCOCC4)o2)cc1 (configuration not stated),-
CCOc1ccc(-c2cnc(NCc3ccc(C(F)(F)F)cc3)n2C)cc1,-
COC(=O)CNC(=O)c1nc(-c2ccsc2)c2cnccn12,-
COc1ccc(OC)c(NC(=O)CSC2=Nc3ccccc3C3=NC(CCC(=O)NCc4ccccc4)C(=O)N23)c1 (configuration not stated),13µM
Cc1ccc(C(=O)N2CCC3(CC2)CC(N(Cc2ccccc2)C2CC2)CCO3)cc1 (configuration not stated),-
COc1ccc(NS(=O)(=O)c2nnc(NC(=O)c3ccccc3F)s2)cc1,-
Cc1cccc(Nc2ncc(NC(=O)c3cccc(F)c3)c(Nc3cccc(C)c3)n2)c1,2.2µM
Cc1cn2c(=O)cc(COC(=O)c3cccc(NC(=O)COc4ccc(Cl)cc4)c3)nc2s1,-
O=C(CCc1nnn2c1CN(C(=O)Nc1ccccc1)CC2)NC1CC1,-
CCc1ccc(-n2nc(CO)c(C(=O)NCc3ccccc3Cl)n2)cc1,-
COc1cccc(C(=O)NCC2CCCN(Cc3cnn(C)c3C)C2)c1OC (configuration not stated),-
COc1cccc(CNC(=O)c2ccc(Cn3c(SCc4ccccc4)nc4cccnc43)cc2)c1,10µM
COc1ccc(C2=C(C(C)=O)Sc3nnc(-c4ccccc4)n3N2C(C)=O)cc1,-
N[C@H]1CN(S(=O)(=O)c2ccc(OC(F)F)cc2)C[C@@H]1C1CC1,5.62µM
Cc1ccccc1-c1nc2cc3c(cc2cc1CN1CCC[C@H]1CO)OCO3,-
